Experiment [1] can be described thus: ATG_CRE_CIS: Attagene CIS-FACTORIAL HepG2 Assay for human cAMP Responsive Element (CRE) binding protein 3 (AID 2282926). As to conditions: HepG2 CRE cis-reporter, Attagene multiplexed mRNA; actives raise or lower the signal. A digest of the protocol: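 Liver-derived HepG2, transfected with a CRE-containing reporter panel, exposed 24 h; transcript levels sized and quantified by capillary electrophoresis of labelled amplicons; signal changes either way referenced to vehicle.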

Experiment [2] deals with CCAAT/enhancer-binding protein beta (Homo sapiens) (UniProt P17676). As to the kind of experiment: ATG_C_EBP_CIS: Attagene CIS-FACTORIAL HepG2 Assay for human CCAAT/Enhancer Binding Protein (C/EBP) beta (AID 2282927). As to conditions: HepG2 Attagene cis-factorial transcription factor reporter; actives raise or lower the signal. A digest of the protocol:
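HepG2, transient MRTU transfection, 24 h treatment. RT-PCR plus CE fluorescence; DMSO negative control, bidirectional fit.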

Experiment [3] deals with Aryl hydrocarbon receptor (Homo sapiens) (UniProt P35869). The experiment is described as follows: ATG_Ahr_CIS: Attagene CIS-FACTORIAL HepG2 Assay for human Aryl Hydrocarbon Receptor (Ahr) (AID 2282930). Particulars: HepG2 AhR cis-factorial reporter transcription; actives raise or lower the signal. A digest of the protocol: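 Endogenous factor activity is tracked through cis-promoter reporter units transfected into HepG2 cells. Transcript levels at 24 h are read by fluorescent RT-PCR and capillary electrophoresis, with activity in either direction scored relative to DMSO.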

A short description of experiment [4]: ATG_AP_1_CIS: Attagene CIS-FACTORIAL HepG2 Assay for human Activator Protein 1 (AP-1) (AID 2282931). As to conditions: HepG2 Attagene cis-factorial AP-1 reporter mRNA; actives raise or lower the signal. The essentials:
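Cis-regulated reporter units transiently expressed in HepG2 report endogenous transcription-factor activity. Signal: reporter mRNA at 24 h, via RT-PCR and fluorescent capillary electrophoresis. Endpoint derived by bidirectional fitting, DMSO as negative control.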

Experiment [5] in a line: ATG_AP_2_CIS: Attagene CIS-FACTORIAL HepG2 Assay for human Activator Protein 2 (AP-2) (AID 2282932). As to conditions: HepG2 AP-2 cis-reporter, Attagene transcription factor profiling; actives raise or lower the signal. A digest of the protocol:
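Liver-derived HepG2 line, cis-reporter system measuring endogenous factors; 24 h dosing; reporter mRNA detected by fluorescent RT-PCR and capillary electrophoresis.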

Experiment [6] can be described thus: ATG_BRE_CIS: Attagene CIS-FACTORIAL HepG2 Assay for human Bone Morphogenetic Protein (BMP) Response Element (BRE) (AID 2282933). Particulars: HepG2 BMP response element reporter, Attagene transcription factor profiling; actives raise or lower the signal. The essentials: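 HepG2 cells transiently transfected with multiplexed cis-element reporter units were dosed with chemical for 24 h. Reporter mRNA was measured by RT-PCR with fluorescent labelling, HpaI digestion and capillary electrophoresis; bidirectional fitting relative to DMSO.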

Experiment [7] deals with Retinoic acid receptor alpha (Homo sapiens) (UniProt P10276). As to the kind of experiment: ATG_DR5_RAR_CIS: Attagene CIS-FACTORIAL HepG2 Assay for human Retinoic Acid Receptor Alpha (RARE), DR5 submotif (AID 2282934). Particulars: HepG2 Attagene cis-factorial RARE DR5 reporter, mRNA; actives raise or lower the signal. A digest of the protocol: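 After 24 h of chemical exposure, transiently transfected HepG2 cells were lysed for total RNA; the DR5-regulated reporter transcript was quantified via RT-PCR and capillary electrophoresis, with activity fitted bidirectionally against DMSO.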

Experiment [8] has as its target Transcription factor E2F1 (Homo sapiens) (UniProt Q01094). As to the kind of experiment: ATG_E2F_CIS: Attagene CIS-FACTORIAL HepG2 Assay for human E2F Transcription Factor 1 (AID 2282935). As to conditions: HepG2 Attagene cis-reporter, E2F reporter RNA transcripts; actives raise or lower the signal. The essentials:
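Liver-derived HepG2 cells expressing transfected promoter-driven reporter units received test chemical for 24 hours. Signal gains or losses were fitted bidirectionally against DMSO.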

Experiment [9] is described as follows: ATG_E_Box_CIS: Attagene CIS-FACTORIAL HepG2 Assay for human Enhancer Box (E-box) (AID 2282936). Particulars: HepG2 E-box cis-reporter transcription, actives raise or lower the signal. A digest of the protocol: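 In this cell-based setup, HepG2 cells bearing transfected promoter-driven reporter units were exposed to chemicals for 24 h; reporter transcripts were amplified, 6-FAM-labelled, cut with HpaI and sized by capillary electrophoresis.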

Experiment [10] in a line: ATG_M_61_CIS: Attagene CIS-FACTORIAL HepG2 Assay for M61 Transcription Factor (Internal Marker) (AID 2282937). As to conditions: HepG2 Attagene CIS-FACTORIAL M61 internal marker reporter; actives raise or lower the signal. A digest of the protocol:
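Background-control endpoint: HepG2 cells with cis-regulated reporter constructs, 24 h exposure, reporter mRNA detected via fluorescent primer extension and capillary electrophoresis; values from bidirectional fitting with DMSO baseline.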

A short description of experiment [11]: ATG_EGR_CIS: Attagene CIS-FACTORIAL HepG2 Assay for human Early Growth Response 1 (EGR1) (AID 2282938). Particulars: HepG2 Attagene CIS-FACTORIAL EGR reporter mRNA; actives raise or lower the signal. The essentials:
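Endpoint derived by bidirectional fitting versus DMSO vehicle. Method: cis-promoter reporter units transfected into HepG2, 24 h dosing, RNA isolation, RT-PCR with 6-FAM primer extension and HpaI digestion, then capillary electrophoresis fluorescence detection.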

A short description of experiment [12]: ATG_M_19_CIS: Attagene CIS-FACTORIAL HepG2 Assay for M19 Transcription Factor (Internal Marker) (AID 2282939). As to conditions: HepG2 Attagene CIS-FACTORIAL M19 internal marker reporter; actives raise or lower the signal. A digest of the protocol:
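HepG2 cells transiently transfected with cis-regulated multiple reporter transcription units were dosed for 24 h; reporter mRNA was quantified by RT-PCR, 6-FAM primer-extension labelling, HpaI digestion and capillary electrophoresis, with bidirectional fitting against DMSO baseline.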

Experiment [13] can be described thus: ATG_Ets_CIS: Attagene CIS-FACTORIAL HepG2 Assay for human Erythroblast Transformation Specific (ETS) (AID 2282941). As to conditions: HepG2 ETS cis-reporter transcription, actives raise or lower the signal. A digest of the protocol:
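Bidirectional fit versus DMSO of reporter mRNA signal, detected by RT-PCR and capillary electrophoresis in HepG2 cells transiently transfected with cis-element reporters and dosed 24 h.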

Experiment [14] has as its target Hepatocyte nuclear factor 3-beta (Homo sapiens) (UniProt Q9Y261). The experiment is described as follows: ATG_FoxA2_CIS: Attagene CIS-FACTORIAL HepG2 Assay for human Forkhead box A2 (FOXA2) (AID 2282942). As to conditions: HepG2 cis-reporter transcription factor activity, 24 h; actives raise or lower the signal. A digest of the protocol:
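Measured: reporter mRNA induction or loss in HepG2 transiently carrying multiple cis-regulated reporter units, 24 h after dosing. Quantified by RT-PCR plus capillary electrophoresis, normalised to DMSO.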

Experiment [15] is described as follows: ATG_FoxO_CIS: Attagene CIS-FACTORIAL HepG2 Assay for human Forkhead box O (FoxO) (AID 2282943). Particulars: HepG2 Attagene cis-reporter, FoxO element, mRNA; actives raise or lower the signal. The essentials:
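Transfected HepG2 reporter cells exposed to test chemical for 24 h; reporter RNA measured by reverse transcription, PCR and fluorescent capillary electrophoresis; curves fitted for increases and decreases against DMSO.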

The nature of experiment [16]: ATG_GATA_CIS: Attagene CIS-FACTORIAL HepG2 Assay for human GATA Binding Protein (AID 2282944). Particulars: HepG2 GATA cis-element reporter, Attagene multiplex mRNA; actives raise or lower the signal. A digest of the protocol: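 HepG2 cells transiently transfected with multiplexed cis-element reporter units reflecting endogenous transcription factor activity; reporter mRNA measured after 24 h dosing by RT-PCR, 6-FAM labeling, HpaI digestion and capillary electrophoresis. Bidirectional fitting versus DMSO baseline.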

Experiment [17] in a line: ATG_GLI_CIS: Attagene CIS-FACTORIAL HepG2 Assay for human Zinc Finger Protein GLI1 (AID 2282945). Particulars: HepG2, Attagene cis-factorial reporter mRNA, GLI element; actives raise or lower the signal. The essentials:
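Transiently transfected HepG2 cells report endogenous transcription factor activity via cis-element-driven reporter units. After 24 h compound exposure, reporter mRNA was measured by RT-PCR with capillary electrophoresis; bidirectional fitting against DMSO baseline.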

A short description of experiment [18]: ATG_CMV_CIS: Attagene CIS-FACTORIAL HepG2 Assay for human CMV (Internal Marker) (AID 2282928).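 Further: endpoint acts as a background internal control marker rather than a target.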 Particulars: HepG2 CMV promoter reporter, transcription factor profiling; actives raise or lower the signal. The essentials:
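Reporter transcripts from transfected HepG2 cells are isolated after 24 h of chemical dosing, reverse-transcribed and amplified. Fragments labeled with 6-FAM are cut with HpaI and quantified by capillary electrophoresis; DMSO defines baseline.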

The nature of experiment [19]: ATG_DR4_LXR_CIS: Attagene CIS-FACTORIAL HepG2 Assay for human Liver X Receptor (LXR), DR4 submotif (AID 2282929). Particulars: HepG2 Attagene DR4 cis-reporter, mRNA transcription; actives raise or lower the signal. The essentials:
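DR4 cis-reporter in HepG2, 24 h exposure. Detection: RT-PCR, 6-FAM labelling, CE fragment analysis. Endpoint fitted bidirectionally, DMSO = baseline.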

This is an account of results in PubChem BioAssay (EPA / NIEHS).

The AC50 is the midpoint of the concentration-response curve, whichever way the signal moves.

Activity calls are given as the source filed them. How the source made its calls: active means hit-call score of the fitted dose curve at least 0.9, where 1 is the maximum; inactive means score below 0.9.

Sequence of Hepatocyte nuclear factor 3-beta (Homo sapiens) (Q9Y261 whole entry, looked up): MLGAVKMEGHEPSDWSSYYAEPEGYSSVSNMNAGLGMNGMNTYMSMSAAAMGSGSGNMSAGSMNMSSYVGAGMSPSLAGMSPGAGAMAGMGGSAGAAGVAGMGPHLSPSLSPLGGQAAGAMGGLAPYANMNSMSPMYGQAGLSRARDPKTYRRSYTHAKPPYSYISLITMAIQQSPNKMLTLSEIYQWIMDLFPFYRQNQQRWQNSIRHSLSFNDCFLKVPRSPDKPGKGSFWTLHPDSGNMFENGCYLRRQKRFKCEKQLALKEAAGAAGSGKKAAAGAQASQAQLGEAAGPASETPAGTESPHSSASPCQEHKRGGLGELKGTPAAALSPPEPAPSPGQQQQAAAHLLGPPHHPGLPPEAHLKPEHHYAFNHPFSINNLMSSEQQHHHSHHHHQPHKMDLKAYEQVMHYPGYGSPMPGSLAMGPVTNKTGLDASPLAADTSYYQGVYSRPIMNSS
Sequence of Aryl hydrocarbon receptor (Homo sapiens) (P35869 whole entry, looked up): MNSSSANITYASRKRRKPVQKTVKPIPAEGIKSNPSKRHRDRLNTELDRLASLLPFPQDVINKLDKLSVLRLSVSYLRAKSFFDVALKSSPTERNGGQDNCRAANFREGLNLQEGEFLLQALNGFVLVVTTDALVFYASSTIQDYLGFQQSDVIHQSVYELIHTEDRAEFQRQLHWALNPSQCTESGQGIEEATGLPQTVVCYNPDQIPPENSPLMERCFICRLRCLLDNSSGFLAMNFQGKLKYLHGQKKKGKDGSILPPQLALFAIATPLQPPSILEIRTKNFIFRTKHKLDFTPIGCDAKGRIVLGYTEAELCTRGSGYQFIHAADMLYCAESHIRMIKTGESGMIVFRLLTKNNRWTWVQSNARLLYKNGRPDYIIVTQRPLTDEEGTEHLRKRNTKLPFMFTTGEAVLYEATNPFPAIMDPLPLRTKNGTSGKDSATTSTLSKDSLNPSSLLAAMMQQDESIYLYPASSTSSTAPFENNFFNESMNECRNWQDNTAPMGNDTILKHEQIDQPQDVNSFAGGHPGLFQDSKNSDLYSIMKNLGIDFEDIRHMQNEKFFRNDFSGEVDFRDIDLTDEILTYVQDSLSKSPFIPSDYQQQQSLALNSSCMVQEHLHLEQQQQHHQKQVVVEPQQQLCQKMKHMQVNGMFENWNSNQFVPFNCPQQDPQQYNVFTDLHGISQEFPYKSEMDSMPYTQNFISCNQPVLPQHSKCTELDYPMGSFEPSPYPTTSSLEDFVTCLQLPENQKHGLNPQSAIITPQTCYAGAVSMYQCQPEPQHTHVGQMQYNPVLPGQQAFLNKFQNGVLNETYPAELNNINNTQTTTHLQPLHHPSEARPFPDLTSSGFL
Sequence of Transcription factor E2F1 (Homo sapiens) (Q01094 whole entry, looked up): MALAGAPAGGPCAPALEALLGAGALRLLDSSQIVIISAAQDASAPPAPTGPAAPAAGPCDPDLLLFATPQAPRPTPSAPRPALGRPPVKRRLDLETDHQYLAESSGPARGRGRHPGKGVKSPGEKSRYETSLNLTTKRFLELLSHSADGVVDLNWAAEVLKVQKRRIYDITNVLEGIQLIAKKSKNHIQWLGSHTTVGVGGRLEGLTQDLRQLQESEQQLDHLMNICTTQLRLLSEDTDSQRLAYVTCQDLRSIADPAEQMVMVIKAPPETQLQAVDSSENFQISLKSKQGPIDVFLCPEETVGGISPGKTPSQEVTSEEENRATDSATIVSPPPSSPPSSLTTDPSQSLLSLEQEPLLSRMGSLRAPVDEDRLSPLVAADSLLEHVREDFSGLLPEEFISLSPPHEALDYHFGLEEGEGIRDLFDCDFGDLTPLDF
Sequence of Retinoic acid receptor alpha (Homo sapiens) (P10276 whole entry, looked up): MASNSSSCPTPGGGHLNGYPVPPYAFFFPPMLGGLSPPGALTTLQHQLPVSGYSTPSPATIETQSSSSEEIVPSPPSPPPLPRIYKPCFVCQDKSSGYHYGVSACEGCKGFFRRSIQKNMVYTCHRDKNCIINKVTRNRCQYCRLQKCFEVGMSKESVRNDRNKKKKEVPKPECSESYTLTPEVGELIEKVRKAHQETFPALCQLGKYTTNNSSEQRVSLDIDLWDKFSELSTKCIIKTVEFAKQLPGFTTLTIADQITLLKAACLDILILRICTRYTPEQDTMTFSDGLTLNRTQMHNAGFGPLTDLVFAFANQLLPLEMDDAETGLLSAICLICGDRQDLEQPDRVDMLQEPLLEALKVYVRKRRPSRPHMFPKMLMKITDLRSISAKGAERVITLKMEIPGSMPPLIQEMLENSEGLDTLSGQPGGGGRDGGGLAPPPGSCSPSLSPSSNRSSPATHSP
Sequence of CCAAT/enhancer-binding protein beta (Homo sapiens) (P17676 whole entry, looked up): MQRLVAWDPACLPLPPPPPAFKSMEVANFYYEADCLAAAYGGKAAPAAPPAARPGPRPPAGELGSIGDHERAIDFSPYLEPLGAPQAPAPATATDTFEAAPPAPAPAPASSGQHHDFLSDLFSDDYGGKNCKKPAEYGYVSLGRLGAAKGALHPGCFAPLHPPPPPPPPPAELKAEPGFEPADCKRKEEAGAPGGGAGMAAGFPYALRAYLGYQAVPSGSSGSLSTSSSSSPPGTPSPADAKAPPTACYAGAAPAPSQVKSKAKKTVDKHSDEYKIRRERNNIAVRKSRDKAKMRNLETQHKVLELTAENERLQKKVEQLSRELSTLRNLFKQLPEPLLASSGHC

For `CC(C)=CCCC(C)CC(=O)O` (centres undefined), the compound was classed as inactive in [1], in [2], in experiment [3], in experiment [4], in experiment [5] and in experiment [6]. For the same compound, the compound was called inactive in experiment [7], in experiment [8], in [9], in [10], in [11] and in experiment [12]. In addition, the call in experiment [13], in experiment [14], in [15], in experiment [16] and in [17] was inactive.

With `Cc1ccc2c(c1)C(=O)OC2=O`, the result in experiment [1], in [18], in [19], in experiment [3], in experiment [4] and in [5] was inactive. The result in [6], in experiment [7], in experiment [8], in experiment [9], in [10] and in [12] was inactive. Besides, the outcome in experiment [13], in [14], in [15], in experiment [16] and in [17] was inactive.

For the compound `COC(=O)c1ccc(OC)cc1`, the result in experiment [1], in experiment [18], in experiment [19], in experiment [3], in [4] and in experiment [5] was inactive. Further, the result in [6], in experiment [7], in [8], in [9], in experiment [10] and in experiment [11] was inactive. The compound was called inactive in [13], in experiment [14], in experiment [15], in experiment [16] and in experiment [17].

In the case of `COc1ccc(CCN2CCC(Nc3nc4ccccc4n3Cc3ccc(F)cc3)CC2)cc1`, the outcome in [1], in experiment [2], in experiment [3], in experiment [4], in [5] and in [6] was inactive. Moreover, the compound was classed as inactive in [7], in experiment [9], in [10], in [11], in experiment [12] and in [13]. The outcome in experiment [14], in experiment [15], in [16] and in experiment [17] was inactive.

In the case of `CN(C)C(=O)Nc1ccc(Oc2ccc(Cl)cc2)cc1`, the compound was classed as inactive in [1], in experiment [3], in experiment [5], in experiment [7], in [8] and in [9]. Besides, the call in [10], in experiment [11], in experiment [12], in experiment [13], in [14] and in experiment [15] was inactive. In addition, the call in [16] and in experiment [17] was inactive. The figures for the AC50 in [18], in experiment [19] and in experiment [4] were 71.9 µM (active), 72 µM (active) and 100 µM (active), respectively.

For `CCCC(C)C(O)CC` (centres undefined), the compound was called inactive in experiment [1], in [18], in experiment [19], in [3], in experiment [5] and in [6]. The result in experiment [7], in experiment [8], in experiment [9], in [10], in experiment [11] and in [12] was inactive. For the same compound, the result in [13], in experiment [14], in [15], in [16] and in [17] was inactive.

Take `Cc1ccc(-c2ccccc2)cc1`: the call in experiment [1], in experiment [18], in [19], in experiment [3], in experiment [4] and in experiment [5] was inactive. Further, the call in experiment [6], in [7], in experiment [8], in experiment [9], in [10] and in [11] was inactive. In addition, the call in experiment [12], in experiment [13], in [14], in experiment [15], in [16] and in experiment [17] was inactive.
